Vif inh: inhibitors of HIV Vif | HEK293T cells, Vif self-association by quenched fluorescence, imaging, 24 h | inhibition, % at 7.49 µM | 0.35% of 340,000 active | AID 602346; in the data active = inhibition above about 50%, passing the limit was not always enough; inconclusive = no clear call, values can overlap the other calls; inactive = below about 31%
esBAF inh: inhibitors of esBAF chromatin remodeling in mouse ES cells; Bmi1-luciferase knock-in reporter, 24 h; 100% = twice the neutral-well signal; reporter increase, % at 12.5 µM; 2% of 350,000 active; AID 602393; in the data active = activation above about 40%; inconclusive = no clear call, values can overlap the other calls;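 also: a rise in the Bmi1 reporter signal indicates esBAF inhibition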
Glyco luc inh: N-linked glycosylation inhibition; D54 ERlucT glycosylation luciferase reporter, 24 h; percent of 100 nM tunicamycin response; reporter increase, % at 12.5 µM; 0.23% of 360,000 active;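 active = mean luciferase reporter signal, scaled so untreated is 0 and the glycosylation-blocking control 100, at or above a set limit in every replicate; inconclusive = mean reaches the limit but not every replicate does; inactive = mean below the limit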;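 also: luciferase carries N-glycosylation sites so blocking glycosylation raises the light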
Wnt bcat act: activators of Wnt/beta-catenin signaling; 1.2% of 300,000 active; activation, % at 9.35 µM; Wnt/beta-catenin reporter cell assay, activator, plate reader; in the data active = activation above about 30%, passing the limit was not always enough; inconclusive = no clear call, values can overlap the other calls
PfHsp90 yeast 2: reduces growth (ATP signal) of yeast expressing P. falciparum Hsp90. 0.32% of 310,000 active. S. cerevisiae expressing PfHsp90, BacTiter-Glo ATP, 48 h; yeast lacking PDR1 and PDR3 efflux regulators. inhibition, % at 9.4 µM;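 active = every replicate shows inhibition above about 80%, whatever the replicate mean, limit read from the data; inconclusive = mean inhibition reaches the set limit but some replicate falls short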
MITF TRPM1 HTS: MITF TRPM1 promoter activation in melanoma cells. SK-MEL-5 TRPM1-promoter luciferase, 24 h; % of positive control, neutral wells = 0. activation, % at 12.5 µM. 0.75% of 300,000 active;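 active = mean activation of at least 80% with every replicate also reaching 80%; inconclusive = mean reaches 80% but some replicate falls short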
Each line names hits and unclear results; the compound was inactive in the other large screens. Only some compounds are listed: those with a hit (about 3% of all), similar ones and a draw of the others.

Cn1ccnc1SCC(=O)c1cccc(C(F)(F)F)c1	MITF TRPM1 HTS 89
c1ccc(CNc2nc(NCCOc3ccccc3)c3sccc3n2)cc1	none (no result: PfHsp90 yeast 2, MITF TRPM1 HTS)
COc1ccc(S(=O)(=O)NCc2nc3nc(C)cc(C)n3n2)cc1	none
COc1ccccc1C(=O)N(C)c1nnc(-c2ccccc2)s1	esBAF inh 49, Wnt bcat act 40
Cc1ccc(NC(=O)C(=O)NNC(=O)c2cccs2)cc1	none (no result: esBAF inh)
O=C(O)CC(CN1C(=O)c2ccccc2C1=O)c1ccccc1 (stereo not given)	Wnt bcat act 45.5
Cc1c(C(=O)Nc2ccc3oc(-c4cccnc4)nc3c2)oc2ccccc12	Glyco luc inh 29.8 (no result: MITF TRPM1 HTS)
COc1ccc2oc(C(=O)N(Cc3ccco3)Cc3cccs3)c(C)c2c1	none (no result: esBAF inh)
CC1CCN(CCc2nc3cc(NC(=O)Nc4ccccc4)ccc3n2C)CC1	esBAF inh 44 (no result: PfHsp90 yeast 2, MITF TRPM1 HTS)
CCCCCCCCCCCCCCCC(O)C[N+](C)(C)CCO (stereo not given)	PfHsp90 yeast 2 111.2 (no result: esBAF inh)
CCN1CCC2(CC1)Oc1c(OC)cccc1C1CC(c3cccnc3)=NN12 (stereo not given)	Wnt bcat act 36 (no result: esBAF inh, PfHsp90 yeast 2, MITF TRPM1 HTS)
Cc1ccc(O)c(-c2cc(-c3cccc(Br)c3)n[nH]2)c1	PfHsp90 yeast 2 105.0
COc1ccccc1-c1ccc(Nc2cccc(C(F)(F)F)c2)nn1	esBAF inh 45 (no result: Wnt bcat act)
CSc1ccccc1OCc1cc(C(=O)N2CCN(c3ncccn3)CC2)no1	none
O=C(Nc1ccccn1)c1ccc(NC(=O)c2ccco2)cc1	MITF TRPM1 HTS 86 (no result: Wnt bcat act)
Cc1ccccc1C(=O)NC1CC2CCCC(C1)N2Cc1ccc(Cl)cc1 (stereo not given)	none (no result: MITF TRPM1 HTS)
O=c1c(O)c(-c2ccc3c(c2)OCO3)oc2ccccc12	esBAF inh 54.8 (no result: Wnt bcat act)
O=C(Nc1ccc(F)cc1Cl)c1ccc2c(=O)n3c(nc2c1)CCC3	esBAF inh inconclusive, MITF TRPM1 HTS 101.5
O=C(Nc1cccc(F)c1)NC1CCCCC1	none (no result: Vif inh, Wnt bcat act)
CC(=O)C1C(=O)C=C(c2cccs2)CC1c1ccccc1 (stereo not given)	none (no result: esBAF inh)
O=C(Nc1ccc(-c2cn3ccsc3n2)cc1)C1CC1	Wnt bcat act 42
COc1ccc(C2C(CC(=O)O)=C(Nc3ccccc3)C(=O)N2c2ccccc2)cc1 (stereo not given)	esBAF inh 54, Wnt bcat act 43 (no result: PfHsp90 yeast 2)
Cc1ccn(CC(=O)NC2CC(C)(C)Cc3c2cnn3-c2ccc(F)cc2)n1 (stereo not given)	esBAF inh 42
N#Cc1c(/N=C/c2ccc(-c3ccccc3C(=O)O)o2)sc2c1CCCC2	esBAF inh 57
COc1ccc(Cl)cc1NCCC(O)c1ccc(F)cc1 (stereo not given)	none
S=C(NNC(=S)Nc1ccc(Cl)cc1)NNc1ccccc1	none (no result: esBAF inh, PfHsp90 yeast 2, MITF TRPM1 HTS)
COc1ccc2c(c1)N(C)/C(=C1/SC(=NCc3ccccc3)N(c3ccccc3)C1=O)S2	Vif inh 170.3
Cc1ccc(Nc2cc(C)nc3nc(C)nn23)cc1	none
c1ccc(-c2cn3ccccc3n2)cc1	none
COc1ccc2[nH]c(-c3ccccc3)cc2c1	esBAF inh inconclusive, Wnt bcat act 46, MITF TRPM1 HTS 106
N/C(=N/OC(=O)c1cccc([N+](=O)[O-])c1)c1cccc([N+](=O)[O-])c1	none (no result: esBAF inh)
COc1cc(NC(=O)c2ccno2)cc(C(=O)Nc2cccc(C(F)(F)F)c2)c1	none
CC1(C(=O)NS(=O)(=O)c2ccc(Cl)s2)CCN1C(=O)C1(c2ccccc2)CCCC1 (stereo not given)	none (no result: PfHsp90 yeast 2, MITF TRPM1 HTS)
CCOc1ccc(OCCN2C(=O)c3ccccc3C2=O)cc1	esBAF inh 62.9
O=C(COc1ccc2ccccc2c1)N1CCCC1	Wnt bcat act 36
CN(C)c1ccc(/C=N/NC(=O)c2cc(=O)[nH]c3ccccc23)cc1	none
O=C(Nc1cccc(-c2nc3ccccc3[nH]2)c1)c1ccco1	none (no result: Wnt bcat act)
Oc1ccc(-c2cn3ccccc3n2)cc1	Wnt bcat act 38.5
O=c1/c(=C/c2ccc(O)cc2)sc2n1CCCN=2	MITF TRPM1 HTS inconclusive (no result: esBAF inh, Wnt bcat act)
CC1=CN2C(=N)/C(=C/c3ccc([N+](=O)[O-])o3)C(=O)N=C2S1	PfHsp90 yeast 2 97 (no result: esBAF inh)
O=C(COc1ccc(Cl)cc1Cl)NC1CCSC1=O (stereo not given)	MITF TRPM1 HTS 93.5 (no result: Wnt bcat act)
Cc1ccc(-c2csc(N/N=C/c3ccco3)n2)c(C)c1	esBAF inh 69 (no result: Wnt bcat act)
O=C(COc1ccc(Br)cc1Cl)NC1CCCCC1	MITF TRPM1 HTS 88.4 (no result: esBAF inh)
CCOC(=O)c1sc2nc(-c3cccnc3)ccc2c1N	Wnt bcat act 51.9 (no result: esBAF inh)
O=C(COc1ccc(Br)cc1)NCc1cn2ccccc2n1	none (no result: esBAF inh)
